TEAD-YAP inh: TEAD-YAP interaction inhibition; HEK-TIYL cells, TEAD-Gal4/YAP UAS-luciferase luminescence; inhibition, % at 9.12 µM; 640,000 compounds, 1.4% hits; AID 1259422; in the data active = inhibition above about 32%;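 also: 0% = median of test compound wells and 100% = reference inhibitor wells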
FBW7 act: activators of human E3 ligase FBW7; Q969H0; AlphaScreen FBW7–phospho-cyclin E peptide binding, activator screen; normalized activity (activation), % at 26.1 µM; 650,000 compounds, 0.13% hits; in the data active = normalized activity above about 1.9%;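 also: purified mutant Fbw7 with reduced substrate affinity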
Target sequence (Q969H0 whole entry, looked up): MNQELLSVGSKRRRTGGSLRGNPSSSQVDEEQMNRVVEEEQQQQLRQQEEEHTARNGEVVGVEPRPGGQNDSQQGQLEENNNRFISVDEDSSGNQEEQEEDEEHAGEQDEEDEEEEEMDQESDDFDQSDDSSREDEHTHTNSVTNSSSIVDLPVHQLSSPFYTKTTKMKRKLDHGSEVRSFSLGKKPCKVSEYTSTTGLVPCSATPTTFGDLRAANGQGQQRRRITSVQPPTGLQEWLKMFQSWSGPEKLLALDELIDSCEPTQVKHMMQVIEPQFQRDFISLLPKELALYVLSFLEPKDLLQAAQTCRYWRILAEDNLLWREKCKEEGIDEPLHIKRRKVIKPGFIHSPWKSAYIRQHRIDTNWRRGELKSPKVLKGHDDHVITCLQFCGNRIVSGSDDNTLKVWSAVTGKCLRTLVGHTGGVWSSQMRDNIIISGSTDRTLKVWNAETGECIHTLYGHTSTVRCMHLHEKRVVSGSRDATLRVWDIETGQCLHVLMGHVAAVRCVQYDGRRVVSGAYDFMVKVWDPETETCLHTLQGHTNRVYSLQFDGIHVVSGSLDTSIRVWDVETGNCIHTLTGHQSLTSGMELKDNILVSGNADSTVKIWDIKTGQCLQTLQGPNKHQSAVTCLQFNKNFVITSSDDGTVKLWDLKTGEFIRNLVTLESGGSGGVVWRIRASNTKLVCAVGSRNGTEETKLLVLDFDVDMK
MITF primary: inhibitors of human MITF; O75030; inhibition, % at 2.6 µM; AlphaScreen MITF homodimerization, bead proximity signal; 650,000 compounds, 0.91% hits; in the data active = inhibition above about 50%;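 also: 0% = vehicle wells with protein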
GPR151 activ: activates the human receptor GPR151; 650,000 compounds, 1% hits; PathHunter beta-arrestin GPR151 cells, luminescence; Q8TDV0; AID 1508602; activation, % at 11.2 µM; in the data active = activation above about 4.9%;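 also: 0% = median of compound wells and 100% = cells with positive control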
The depositor's hits bear a star. An excerpt weighted towards active compounds, which were near 3.4% of everything screened.

How did Cc1nc(NC(=O)c2ccco2)ccc1I do in these assays?
TEAD-YAP inh: 39*; FBW7 act: 0; MITF primary: 7; GPR151 activ: -7

What do the screens show for `Cc1ccc(NC(=O)CSc2nnc(-c3ccccc3N)n2C)cc1Cl`?
TEAD-YAP inh: 8; FBW7 act: 0; MITF primary: -1; GPR151 activ: 1

How did COc1cc(NC(=O)c2ccc(-c3c(C)nn(C)c3C)s2)cc(OC)c1OC do in these assays?
TEAD-YAP inh: 51*; FBW7 act: 0; MITF primary: 12; GPR151 activ: -1

Results for Cc1ccccc1C(=O)/C=c1\[nH]c(=O)/c(=C\c2cccc(O)c2)s1 ?
TEAD-YAP inh: 57*; FBW7 act: 0; MITF primary: 4; GPR151 activ: 0

What do the screens show for `CNCCCCCCN(C)/[N+]([O-])=N/O`?
MITF primary: -14; GPR151 activ: -1

What do the screens show for `Cc1ccc(N(CC(O)CN2CCOCC2)S(=O)(=O)c2ccc([N+](=O)[O-])cc2)cc1` (centres undefined)?
TEAD-YAP inh: 9; FBW7 act: 0; MITF primary: 5; GPR151 activ: -1

Results for COc1ccc(-n2ncc3c(Nc4cccc(F)c4)ncnc32)cc1 ?
TEAD-YAP inh: 39*; FBW7 act: 0; MITF primary: 1; GPR151 activ: 4

What do the screens show for `COC(=O)c1sc(NC(=O)c2ccc(Br)s2)nc1C`?
TEAD-YAP inh: -23; FBW7 act: 0; MITF primary: 5; GPR151 activ: -1

How did c1cn(-c2ccc(Nc3nc(NCCN4CCOCC4)c4ncn(C5CCCCC5)c4n3)cc2)cn1 do in these assays?
TEAD-YAP inh: 47*; FBW7 act: 0; MITF primary: 8; GPR151 activ: 0

What do the screens show for `O=C(NCCc1ccccc1)c1ccc(OC2CCN(C(=O)C3=CCCC3)CC2)cc1`?
TEAD-YAP inh: 65*; FBW7 act: 0; MITF primary: -4; GPR151 activ: 2

What do the screens show for `COc1ccc(CN2C(=O)C(=O)c3cc(Br)ccc32)cc1`?
TEAD-YAP inh: 64*; FBW7 act: 0; MITF primary: 2; GPR151 activ: 1

What do the screens show for `COc1c(OC(C)=O)ccc(/C=N/NC(=O)COc2c(C)cccc2C)c1[N+](=O)[O-]`?
TEAD-YAP inh: 20; FBW7 act: 0; MITF primary: 7; GPR151 activ: 0

What do the screens show for `COc1ccc(CCNC(=O)c2c[nH]c3ccc(S(=O)(=O)N4CCc5ccccc54)cc3c2=O)cc1OC`?
TEAD-YAP inh: 35*; FBW7 act: 0; MITF primary: 17; GPR151 activ: 0

Results for CCCCNc1nc(SCC(=O)Nc2ccc(OCC)cc2)nc2ccccc12 ?
TEAD-YAP inh: 17; FBW7 act: 0; MITF primary: 2; GPR151 activ: 1

What do the screens show for `Cc1cccc(/C=N\NC(=O)c2ccccc2Cl)c1O`?
TEAD-YAP inh: -61; FBW7 act: 0; MITF primary: -2; GPR151 activ: 1

How did CCOC(=O)c1c(-c2ccccc2)oc2ccc(NS(=O)(=O)c3ccc(OCC)cc3)cc12 do in these assays?
TEAD-YAP inh: 57*; FBW7 act: 0; MITF primary: -22; GPR151 activ: 0

How did NNc1ccc2nnc(C(F)(F)C(F)(F)C(F)(F)F)n2n1 do in these assays?
TEAD-YAP inh: 9; FBW7 act: 1.9*; MITF primary: 5; GPR151 activ: 0

Results for COc1ccc(-n2ncc3c(SCC(=O)Nc4nccs4)ncnc32)cc1 ?
TEAD-YAP inh: -9; FBW7 act: 0; MITF primary: 23; GPR151 activ: -1

How did Fc1ccccc1C1CCN(Cc2cccnc2)CC1 do in these assays?
TEAD-YAP inh: -4; FBW7 act: 0; MITF primary: 35; GPR151 activ: 0

What do the screens show for `CC1(C)CC(=O)c2c(oc3c(Cl)cc(NS(=O)(=O)c4ccccc4)cc23)C1`?
TEAD-YAP inh: 13; FBW7 act: 0; MITF primary: 10; GPR151 activ: 1

How did COc1ccccc1C(=O)N1CCN(c2cccc(C)c2C)CC1 do in these assays?
TEAD-YAP inh: 47*; FBW7 act: 0; MITF primary: -4; GPR151 activ: 0

Results for CCN(CC)S(=O)(=O)c1cc(C(=O)Oc2cccc(NC(=O)c3ccccc3Cl)c2)ccc1C ?
TEAD-YAP inh: 55*; FBW7 act: 0; MITF primary: 4; GPR151 activ: 0

How did CCC(C)Nc1nc(-c2c[nH]c3ccccc23)cs1 (centres undefined) do in these assays?
TEAD-YAP inh: -3; FBW7 act: 3.9*; MITF primary: -9; GPR151 activ: 0

Results for Oc1cccc2ccc(/C=N/Nc3ccc4ccccc4n3)nc12 ?
TEAD-YAP inh: 33*; FBW7 act: 0; MITF primary: -10; GPR151 activ: -3

Bioassay records as filed in PubChem BioAssay.
